Compounds with a hit are over-represented: about 6.8% of the library has one in this group of screens.
Spn DPM-DC inh: S. pneumoniae DPM-DC inhibitors, primary screen, biochemical, PK/LDH-coupled NADH fluorescence. diphosphomevalonate decarboxylase (Streptococcus pneumoniae D39). purified DPM-DC. calls only at 10 µM. 65,000 compounds, 0.49% hits;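 active means the 320 compounds with the highest percent inhibition in the single-dose primary screen, excluding strongly autofluorescent ones, cut at about 32% in these data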;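 further: kinetic rate of NADH fluorescence loss reporting ADP formed by the decarboxylase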
NADH coupling: inhibitors of PK/LDH coupling enzymes, profiling panel, artefact control, biochemical, MLSMR library | AID 774, 2007 | IC50, µM (titrated, usually from 10 µM) | coupled PK/LDH NADH assays, four targets | 65,000 compounds, 0.02% hits;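 active means single-dose screening hits from any of four coupled enzyme assays that gave an IC50 when retested across doses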;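 further: the DPM-DC format reads NADH fluorescence rather than 340 nm absorbance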
Spn PMK inh: S. pneumoniae PMK inhibitors, primary screen, biochemical, mevalonate pathway, pilot trial included; phosphomevalonate kinase (Streptococcus pneumoniae D39); purified PMK, PK/LDH-coupled NADH absorbance 340 nm; inhibition, % at 10 µM; 65,000 compounds, 0.49% hits;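 active means top-ranked compounds by inhibition in the single 10 µM screen, taking a fixed number of the strongest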
Spn MK inh: S. pneumoniae MK inhibitors, primary screen, biochemical, PK/LDH-coupled NADH absorbance. mevalonate kinase [Streptococcus pneumoniae D39]. AID 555, 2006. inhibition, % at 10 µM. purified MK, PK/LDH-coupled NADH absorbance 340 nm. 65,000 compounds, 0.48% hits;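 active means ranked among the strongest by inhibition in the single 10 µM screen, a fixed top-ranked set picked for dose follow-up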
Abs 340nm: compound light absorbance at 340 nm, profiling panel, artefact control, biochemical, MLSMR library, data from PS, PMK, MK assays; fold change at 10 µM; AID 708, 2007; 65,000 tested, under 10 active; compound absorbance at 340 nm, fold over control;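 active means at 10 µM dose, initial 340 nm absorbance at least 2 fold that of control wells; inactive means change under 2 fold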;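 further: initial absorbance extrapolated from kinetic A340 decline of NADH oxidation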
Autofluor 339: intrinsic fluorescence of library compounds, ex339/em460 – biochemical, MLSMR library, data from DPM-DC assay, artefact control, profiling panel; compound autofluorescence, ex339/em460 nm, NADH buffer; stronger effect = higher value; 1 = no-compound wells, NADH background; fluorescence fold increase at 10 µM; 65,000 compounds, 5.5% hits; AID 709, 2007;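 active means at 10 µM, mean starting fluorescence two-fold or more over control wells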;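 further: signal is the first read of a kinetic run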
Numbers stand for hits; i = inactive; nt = no result shown; + = active, no number; ! = not confirmed by another sample.

SMILES	Spn DPM-DC inh	NADH coupling	Spn PMK inh	Spn MK inh	Abs 340nm	Autofluor 339
N#Cc1cc2c(=O)n3ccccc3nc2n(Cc2cccnc2)c1=O	nt	i	i	i	i	3.84
Cc1ccc(-n2c(Cn3cnc4ccccc43)nnc2SCC(=O)O)cc1	i	i	i	i	i	i
O=C(NC1CCCCC1)C(c1ccco1)N(Cc1cccnc1)C(=O)C1COc2ccccc2O1 (stereo not drawn)	i	i	i	i	i	i
CCc1nc2ccccc2n(CCOCCn2c(=O)c(CC)nc3ccccc32)c1=O	i	i	i	i	i	i
CCOC(=O)c1c(NC(=O)c2cccs2)sc2c1CCC2	nt	i	i	i	i	2.28
CCCCc1cc(=O)oc2c(CN(C)C)c(O)c(Cl)cc12	nt	i	i	i	i	2.3
CCN(CC)CCCNC(=O)c1cn(CCOC)c(=O)c2c1c1ccccc1n2C	nt	i	i	i	i	4.43
N#Cc1sc2nc(-c3ccccc3)cc(-c3ccco3)c2c1N	i	i	i	i	i	i
O=C(CN1CCC(O)(c2ccc3c(c2)OCO3)CC1)OC1CCCCC1	i	i	i	i	i	i
CC1(C)CC(=O)c2cc(OCC(=O)NCCCN3CCN(c4ccccc4F)CC3)ccc2O1	nt	i	i	i	i	3.4
N#Cc1nc(-c2ccco2)oc1NCCCn1ccnc1	nt	i	i	i	i	3.96
CC1(C)Cc2c(sc3nn[nH]c(=O)c23)CO1	i	i	i	i	i	i
COc1ccc(NC(=O)N(CCCN(C)C)Cc2cc3cc(OC)ccc3[nH]c2=O)cc1	i	i	i	i	i	i
COCCCn1cnc2c(c1=O)c1nc3ccccc3nc1n2CCc1ccccc1	nt	i	i	i	i	2.4
COc1ccc(Cl)cc1NC(=O)C1CCCN(S(=O)(=O)c2cccc3nonc23)C1 (stereo not drawn)	i	i	i	54	i	i
CC(C)OCCCn1c(=S)[nH]c2ccc(N3CCOCC3)cc2c1=O	i	i	i	i	i	3.7
CC(C)(C)NC(=O)CSc1nnc(C2CC2)n1Cc1ccccc1	i	i	i	i	i	i
CCOC(=O)c1c(NC(=O)c2noc3c2CCCC3)sc2c1CCCC2	i	i	i	i	i	i
CCn1c2ccccc2c2nc3cc(OC)c(OC)cc3nc21	+	i	i	nt	i	2.7
CC1CCc2sc3ncn4nc(C(=O)NCc5ccco5)nc4c3c2C1 (stereo not drawn)	i	i	i	i	i	2.02
COCCNc1cc(C)nc2c3c(C)cc(C)nc3nn12	nt	i	i	i	i	3.8
COC(=O)c1ccc(OCC(O)CN(CC(C)C)CC(C)C)cc1 (stereo not drawn)	i	i	i	i	i	i
O=C(c1cnn2c(C(F)(F)F)cc(-c3ccccc3)nc12)N1CCOCC1	i	i	i	i	i	i
C=CCOC(=O)COc1ccc2c(C)c(C)c(=O)oc2c1C	nt	i	i	i	i	2.4
CC(C)(C)NC(=O)Nc1ccc2nccnc2c1	nt	i	i	i	i	2.2
SMILES	Spn DPM-DC inh	NADH coupling	Spn PMK inh	Spn MK inh	Abs 340nm	Autofluor 339
Cc1ccc(-c2csc(/C(C#N)=C(\O)CN3CCN(C(=O)c4ccco4)CC3)n2)cc1	i	i	i	i	i	i
CCCOC(=O)C1=C(C)NC2=C(C(=O)CCC2)C1c1cccs1 (stereo not drawn)	i	i	i	i	i	i
Cc1ccc(NC(=O)NC2(C(=O)NCc3ccco3)CCCCC2)cc1	i	i	i	i	i	i
CN1CCc2c(sc3c2c(=O)n(-c2ccccc2)c2nnc(SCc4ccc(F)cc4)n32)C1	i	i	+	i	i	i
CCOC(=O)CCc1c(C)nc2cc(-c3ccc(F)cc3)[nH]n2c1=O	i	i	i	i	i	i
Cc1cc(C)c2c(CC(=O)N(CCC#N)Cc3cccnc3)coc2c1	i	i	i	i	i	i
COC(=O)c1c(C(=O)OC)c2ccncn2c1Cl	+	i	i	i	i	i
CCCc1nc2ccccc2c(=O)n1/N=C/c1c(C)[nH]n(-c2ccc(C)cc2)c1=O	i	i	i	i	i	i
C=CCOc1c(CNc2nccs2)cccc1OCC	i	i	i	i	i	i
COc1ccc(OCC(O)Cn2c(Nc3cccc(C)c3)nc3c2c(=O)n(C)c(=O)n3C)cc1 (stereo not drawn)	i	i	i	i	i	i
CCCCNC(=O)c1cc2c(=O)n3cccc(C)c3nc2n1C	nt	i	i	i	i	2.1
CCN1CCN(Cc2ccc(NC(=O)Nc3ccc(SC)cc3)cc2)CC1	i	i	i	i	i	i
CCCCn1nc(NC(=O)c2cccs2)c2cc3cc(OC)ccc3nc21	nt	i	i	i	i	3.64
Cc1nc(Sc2nnnn2C)c2c3c(sc2n1)CCC3	nt	i	i	i	i	2.1
CC1(C)C(c2ccccc2)=[N+]([O-])CN1O	i	i	i	i	i	i
COc1ccc(-n2ncc3c(N4CCC(C(N)=O)CC4)ncnc32)cc1	i	i	i	i	i	i
CCCCOC(=O)c1cc(=O)[nH]c2ccccc12	i	i	i	i	i	2.1!
Cc1cc(C(=O)NCc2ccccc2)c(=O)[nH]c1C	nt	i	i	i	i	2.1
C=CCn1cnc2c(c1=O)c1nc3ccccc3nc1n2-c1ccccc1	i	i	i	i	i	2.4
c1ccc(C(c2nnnn2Cc2cccs2)N2CCN(C3CCCC3)CC2)cc1 (stereo not drawn)	i	i	i	i	i	i
CCOC(=O)CSc1cccc2cccnc12	nt	i	i	i	i	3.6
COc1cccc(-c2cn3nc4c(nc3n2)CCCC4)c1	i	i	i	i	i	2.63
COc1ccccc1C(=O)Nc1cc(-c2nn3c(C)nnc3s2)ccc1C	i	i	i	i	i	i
CC(=O)c1ccc(-c2nc3ccccc3n2C)o1	nt	i	i	i	i	2.96
CCOc1nc(-c2ccccc2)ccc1-c1noc(-c2ccncc2)n1	nt	i	i	i	i	3.3
O=C(CCn1c(=O)c2sccc2n(Cc2cc(=O)n3ccccc3n2)c1=O)NCc1ccco1	i	i	i	i	i	2.21
CCCCn1c(=O)[nH]c(=O)c2c1nc(-c1ccncc1)n2CCOC	i	i	i	i	i	i
CCC1CCc2c(sc(NC(=O)c3ccoc3C)c2C(N)=O)C1 (stereo not drawn)	nt	i	i	i	i	2.1
O=C(Nc1ccc(N2CCOCC2)cc1)Nc1ccc2nc(-c3ccco3)c(-c3ccco3)nc2c1	i	i	i	i	i	i

High-throughput results from PubChem.
